# Data: PubChem BioAssay (NCATS)
# Unmarked numbers belong to inactive results. Inconclusive results are not listed. Entries that show only a call come without a potency. Activity calls are given as the source filed them. Calls follow the shape of the dose curve; as a rule, active = well fitted curve in the direction sought with a large enough effect; inconclusive = small, poorly fitted or top-dose-only effect, or another doubt; inactive = no such curve, though single readings can be large; an effect the other way counts as inactive or inconclusive.
# Test system: not listed separately
# Test: Viability counterscreen for antagonist of constitutive androstane receptor (CAR) against the NCATS DSHEA and TCM libraries (AID 1794837);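 also: compound exposure lasted 24 h before viability reading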
# Details: CAR reporter cell line viability counterscreen, qHTS; series mostly up to 40 µM; viability change, negative = cytotoxic: at the top concentration
# How it was run: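 Counterscreen performed in a 1536-well qHTS format using HepG2-CYP2B6-hCAR cells; samples titrated in the presence of 48 uM CITCO, with viability measured fluorometrically (405/540 nm) after 24 h.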
row,SMILES,"viability change, negative = cytotoxic [%]"
1,CC1=C(C/C=C(\C)CCC[C@H](C)CCC[C@H](C)CCCC(C)C)C(=O)c2ccccc2C1=O,13.3
2,O=C1O[C@H]([C@@H](O)CO)C(O)=C1O,7.79
3,O=C(O)c1ccccc1O,-1.06

# Test system: not listed separately
# Test: Viability counterscreen for agonist of constitutive androstane receptor (CAR) against the NCATS DSHEA and TCM libraries (AID 1794838);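 also: cells exposed to compound for 24 h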
# Details: HepG2 cell viability counterscreen, CAR agonist assay, co-treated with 0.75 µM CAR antagonist; series mostly up to 40 µM; activity change, negative = cytotoxicity: at the top concentration
# How it was run: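 Multiplexed counterscreen: after 24 h compound exposure with 0.75 uM PK11195, HepG2-CYP2B6-hCAR viability was quantified fluorimetrically (CellTiter-Fluor, 405/540 nm) prior to the ONE-Glo luciferase read.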
row,SMILES,"activity change, negative = cytotoxicity [%]"
1,CC1=C(C/C=C(\C)CCC[C@H](C)CCC[C@H](C)CCCC(C)C)C(=O)c2ccccc2C1=O,31.8
2,O=C1O[C@H]([C@@H](O)CO)C(O)=C1O,26.8
3,O=C(O)c1ccccc1O,16.3

# Biological target: Nuclear receptor subfamily 1 group I member 3 (Homo sapiens) (UniProt Q14994)
# Test: Primary qHTS for agonist of constitutive androstane receptor (CAR) against the NCATS DSHEA and TCM libraries (AID 1794839);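 also: HepG2 cells expressing human CAR with a CYP2B6 reporter plus PK11195 antagonist; luciferase reporter luminescence read with ONE-Glo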
# Details: CAR agonist reporter cells, qHTS luminescence, CAR antagonist co-added at 0.75 µM; series mostly up to 40 µM; activation: at the top concentration
# How it was run: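 Concentration–response screen in HepG2-CYP2B6-hCAR cells under 0.75 µM PK11195; 24 h exposure; luminescent reporter signal with multiplexed fluorescent viability.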
# Sequence of Nuclear receptor subfamily 1 group I member 3 (Homo sapiens) (Q14994 whole entry, looked up): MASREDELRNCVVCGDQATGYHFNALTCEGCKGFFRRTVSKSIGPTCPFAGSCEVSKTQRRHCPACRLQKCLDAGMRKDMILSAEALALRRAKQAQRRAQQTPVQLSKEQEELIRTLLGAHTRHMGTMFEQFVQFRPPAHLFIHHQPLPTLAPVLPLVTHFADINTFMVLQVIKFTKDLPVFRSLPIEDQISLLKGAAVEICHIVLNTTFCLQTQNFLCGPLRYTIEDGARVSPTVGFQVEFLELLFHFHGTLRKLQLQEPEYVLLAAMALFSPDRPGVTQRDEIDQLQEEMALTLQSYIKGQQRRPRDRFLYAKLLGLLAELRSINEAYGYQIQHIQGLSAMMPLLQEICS
row,SMILES,activation [%]
1,CC1=C(C/C=C(\C)CCC[C@H](C)CCC[C@H](C)CCCC(C)C)C(=O)c2ccccc2C1=O,-17.3
2,O=C1O[C@H]([C@@H](O)CO)C(O)=C1O,7.27
3,O=C(O)c1ccccc1O,-24.5

# Test system: not listed separately
# Test: HepG2 viability counterscreen (readout 2: ATP content) against the NCATS DSHEA and TCM libraries (AID 1794840);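 also: HepG2 cells exposed to substances for about 24 h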
# Details: ATP content luminescence; series mostly up to 27.3 µM; activity change, negative = cytotoxic: at the top concentration
# How it was run: (§1)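 After HepG2 cells attach for ~4 h, substances are added and incubated ~24 h at 37C, 5% CO2. GF-AFC fluorescence then CellTiter-Glo luminescence give protease and ATP readouts.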
row,SMILES,"activity change, negative = cytotoxic [%]"
1,CC1=C(C/C=C(\C)CCC[C@H](C)CCC[C@H](C)CCCC(C)C)C(=O)c2ccccc2C1=O,1.84
2,O=C1O[C@H]([C@@H](O)CO)C(O)=C1O,-2.43
3,CC12CCC(CC1)C(C)(C)O2,-4.7
4,O=C(O)c1ccccc1O,-1.45
5,NC(N)=NCCC[C@H](N)C(=O)O,-0.176

# Test system: not listed separately
# Test: HepG2 viability counterscreen (readout 1: protease activity) against the NCATS DSHEA and TCM libraries (AID 1794841);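 also: cells exposed to compounds for about 24 h before the protease read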
# Details: qHTS concentration series; series mostly up to 27.3 µM; activity change, negative = inhibition: at the top concentration
# How it was run: as §1
row,SMILES,"activity change, negative = inhibition [%]"
1,CC1=C(C/C=C(\C)CCC[C@H](C)CCC[C@H](C)CCCC(C)C)C(=O)c2ccccc2C1=O,-0.563
2,O=C1O[C@H]([C@@H](O)CO)C(O)=C1O,-1.29
3,O=C(O)c1ccccc1O,8.68
4,NC(N)=NCCC[C@H](N)C(=O)O,-5.62

# Biological target: Metallo-beta-lactamase type 2 (Klebsiella pneumoniae) (UniProt C7C422)
# Test: qHTS to identify inhibitors of the New Delhi Metallo-beta-lactamase (NDM): assay validation screen against the NCATS LOPAC Collection (AID 1794843)
# Details: NDM-1 enzyme, nitrocefin hydrolysis, absorbance 485 nm; series mostly up to 38.4 µM; activity change, negative = inhibition: at the top concentration
# How it was run: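 Absorbance at 485 nm from nitrocefin turnover (50 uM solution added), read at plateau, gives the read-out. Compounds in DMSO were incubated first with 2 nM final NDM-1 in pH 7.0 HEPES buffer containing 1 uM ZnSO4 and 0.01% Tween20.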
# Sequence of Metallo-beta-lactamase type 2 (Klebsiella pneumoniae) (C7C422 whole entry, looked up): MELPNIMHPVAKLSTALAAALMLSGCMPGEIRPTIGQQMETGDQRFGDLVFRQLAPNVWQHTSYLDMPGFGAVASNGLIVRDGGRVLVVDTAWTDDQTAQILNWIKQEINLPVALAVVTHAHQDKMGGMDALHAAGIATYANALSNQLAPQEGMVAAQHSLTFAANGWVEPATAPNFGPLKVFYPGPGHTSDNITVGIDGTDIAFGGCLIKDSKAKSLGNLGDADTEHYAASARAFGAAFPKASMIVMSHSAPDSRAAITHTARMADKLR
SMILES,"activity change, negative = inhibition [%]",outcome
CCCCc1ncc(/C=C(\Cc2cccs2)C(=O)O)n1Cc1ccc(C(=O)O)cc1,14,–
Cc1cc(N)c2ccccc2[n+]1CCCCCCCCCC[n+]1c(C)cc(N)c2ccccc21,1.29,–
C#CCN(C)Cc1ccccc1,-7.28,–
CC(C)(C)[C@]1(O)CCN2C[C@H]3c4ccccc4CCc4cccc(c43)[C@@H]2C1,–,inactive
NC(N)=NCCC[C@H](N)C(=O)O,-1.57,–
CC1=C(/C=C/C(C)=C/C=C/C(C)=C/C(=O)O)C(C)(C)CCC1,-20.6,–
C[C@](N)(Cc1ccc(O)cc1)C(=O)O,1.38,–

# Biological target: Glutathione peroxidase 1 (Homo sapiens) (UniProt P07203)
# Test: Primary qHTS Assay for Inhibitors of Recombinant Selenoprotein Glutathione Peroxidase 1 (GPX1) (AID 1845191); also: nearly all actives have a fitted effect of over 65% in size
# Details: recombinant GPX1, GR-coupled NADPH fluorescence, 15 min; series mostly up to 48.8 µM; activity, negative = inhibition: at the top concentration
# How it was run: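 Recombinant GPX1 (10 nM final) was preincubated with compound for 30 min at room temperature, then reacted with 1 mM GSH, 0.5 mM CHP, 0.5 mM NADPH and 100 nM glutathione reductase; NADPH fluorescence (340/450 nm) was read at 0 and 15 min.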
# Sequence of Glutathione peroxidase 1 (Homo sapiens) (P07203 whole entry, looked up): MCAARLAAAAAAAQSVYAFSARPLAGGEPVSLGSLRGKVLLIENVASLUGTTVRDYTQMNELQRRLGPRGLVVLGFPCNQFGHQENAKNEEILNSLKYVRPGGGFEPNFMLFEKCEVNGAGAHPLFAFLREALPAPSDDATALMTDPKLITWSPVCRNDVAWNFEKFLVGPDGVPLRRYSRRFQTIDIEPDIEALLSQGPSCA
SMILES,Potency,"activity, negative = inhibition [%]",outcome
CCCCc1ncc(/C=C(\Cc2cccs2)C(=O)O)n1Cc1ccc(C(=O)O)cc1,inactive,–,–
NCC(=O)CCC(=O)O,–,-8.2,–
Cc1ncc(COP(=O)(O)O)c(C=O)c1O,–,-1.9,–
COc1ccc2cc1Oc1ccc(cc1)C[C@H]1c3c(cc4c(c3Oc3cc5c(cc3OC)CCN(C)[C@@H]5C2)OCO4)CCN1C,–,–,inactive
CC(CN1c2ccccc2Sc2ccccc21)N(C)C (centres undefined),inactive,–,–
CCOc1nc2cccc(C(=O)O)c2n1Cc1ccc(-c2ccccc2-c2nn[nH]n2)cc1,–,–,inactive
O=C1Nc2ccc(Cl)cc2[C@@](C#CC2CC2)(C(F)(F)F)O1,inactive,–,–
Cc1ccc2nc(N)[nH]c(=O)c2c1Sc1ccncc1,inactive,–,–
Cc1cc(N)c2ccccc2[n+]1CCCCCCCCCC[n+]1c(C)cc(N)c2ccccc21,inactive,–,–
C#CCN(C)Cc1ccccc1,inactive,–,–
COc1ccc(Cl)cc1C(=O)NCCc1ccc(S(=O)(=O)NC(=O)NC2CCCCC2)cc1,inactive,–,–
C[C@]12CC[C@@H]3c4ccc(O)cc4CC[C@H]3[C@@H]1CCC2=O,inactive,–,–
CC(C)(C)[C@]1(O)CCN2C[C@H]3c4ccccc4CCc4cccc(c43)[C@@H]2C1,inactive,–,–
O=C1O[C@H]([C@@H](O)CO)C(O)=C1O,–,-4.13,–
O=C(O)c1ccccn1,–,-11.3,–
CC12CCC(CC1)C(C)(C)O2,–,–,inactive
CN1CCN(C2Cc3ccccc3Sc3ccc(Cl)cc32)CC1 (centres undefined),–,-28.8,–
NC(N)=NCCC[C@H](N)C(=O)O,inactive,–,–
CN(C)CC[C@@H](c1ccc(Cl)cc1)c1ccccn1,inactive,–,–
CC1=C(/C=C/C(C)=C/C=C/C(C)=C/C(=O)O)C(C)(C)CCC1,inactive,–,–
Cc1cc(C(C#N)c2ccc(Cl)cc2)c(Cl)cc1NC(=O)c1cc(I)cc(I)c1O (centres undefined),–,–,inactive
CCN(CC)CCCC(C)Nc1c2ccc(Cl)cc2nc2ccc(OC)cc12 (centres undefined),inactive,–,–
C[C@](N)(Cc1ccc(O)cc1)C(=O)O,inactive,–,–
O=c1cc(CO)occ1O,–,–,inactive
CN(C)CCCN1c2ccccc2Sc2ccc(Cl)cc21,inactive,–,–
NC(=O)c1ncn([C@@H]2O[C@H](CO)[C@@H](O)[C@H]2O)n1,inactive,–,–
Nc1nc2c(ncn2CCC(CO)CO)c(=O)[nH]1,inactive,–,–
CC[C@H]1CN2CCc3cc(OC)c(OC)cc3[C@@H]2C[C@@H]1C[C@H]1NCCc2cc(OC)c(OC)cc21,inactive,–,–
CC(C)(O)c1ccccc1CC[C@@H](SCC1(CC(=O)O)CC1)c1cccc(/C=C/c2ccc3ccc(Cl)cc3n2)c1,inactive,–,–

# Biological target: Phospholipid hydroperoxide glutathione peroxidase GPX4 (Homo sapiens) (UniProt P36969)
# Test: Primary qHTS Assay for Inhibitors of Recombinant Selenoprotein Glutathione Peroxidase 4 (GPX4) (AID 1845192); also: nearly all actives have a fitted effect of over 65% in size
# Details: recombinant GPX4, GR-coupled NADPH fluorescence, 15 min; series mostly up to 50 µM; activity change, negative = inhibition: at the top concentration
# How it was run: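 GR-coupled readout: 100 nM GR, 1 mM GSH, 0.5 mM NADPH; NADPH fluorescence (ex 340/em 450 nm) read at t=0 and after 15 min RT. GPX4 200 nM, preincubated 30 min with compound; substrate 0.5 mM CHP.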
# Sequence of Phospholipid hydroperoxide glutathione peroxidase GPX4 (Homo sapiens) (P36969 whole entry, looked up): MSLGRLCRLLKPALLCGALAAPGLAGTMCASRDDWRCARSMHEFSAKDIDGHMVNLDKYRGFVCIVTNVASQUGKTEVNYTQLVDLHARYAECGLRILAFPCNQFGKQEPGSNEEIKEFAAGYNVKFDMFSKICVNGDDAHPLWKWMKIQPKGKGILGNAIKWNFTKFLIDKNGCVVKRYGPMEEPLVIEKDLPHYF
SMILES,Potency,outcome,"activity change, negative = inhibition [%]"
CCCCc1ncc(/C=C(\Cc2cccs2)C(=O)O)n1Cc1ccc(C(=O)O)cc1,inactive,–,–
NCC(=O)CCC(=O)O,–,inactive,–
Cc1ncc(COP(=O)(O)O)c(C=O)c1O,–,–,-3.09
COc1ccc2cc1Oc1ccc(cc1)C[C@H]1c3c(cc4c(c3Oc3cc5c(cc3OC)CCN(C)[C@@H]5C2)OCO4)CCN1C,inactive,–,–
CC(CN1c2ccccc2Sc2ccccc21)N(C)C (centres undefined),inactive,–,–
CCOc1nc2cccc(C(=O)O)c2n1Cc1ccc(-c2ccccc2-c2nn[nH]n2)cc1,–,–,15.1
O=C1Nc2ccc(Cl)cc2[C@@](C#CC2CC2)(C(F)(F)F)O1,inactive,–,–
Cc1ccc2nc(N)[nH]c(=O)c2c1Sc1ccncc1,inactive,–,–
Cc1cc(N)c2ccccc2[n+]1CCCCCCCCCC[n+]1c(C)cc(N)c2ccccc21,inactive,–,–
C#CCN(C)Cc1ccccc1,inactive,–,–
COc1ccc(Cl)cc1C(=O)NCCc1ccc(S(=O)(=O)NC(=O)NC2CCCCC2)cc1,inactive,–,–
C[C@]12CC[C@@H]3c4ccc(O)cc4CC[C@H]3[C@@H]1CCC2=O,inactive,–,–
CC1=C(C/C=C(\C)CCC[C@H](C)CCC[C@H](C)CCCC(C)C)C(=O)c2ccccc2C1=O,–,–,2.21
CC(C)(C)[C@]1(O)CCN2C[C@H]3c4ccccc4CCc4cccc(c43)[C@@H]2C1,inactive,–,–
O=C1O[C@H]([C@@H](O)CO)C(O)=C1O,–,–,-3.22
O=C(O)c1ccccn1,–,–,-13.4
CC12CCC(CC1)C(C)(C)O2,–,inactive,–
CN1CCN(C2Cc3ccccc3Sc3ccc(Cl)cc32)CC1 (centres undefined),–,–,-19.3
NC(N)=NCCC[C@H](N)C(=O)O,inactive,–,–
CN(C)CC[C@@H](c1ccc(Cl)cc1)c1ccccn1,inactive,–,–
CC1=C(/C=C/C(C)=C/C=C/C(C)=C/C(=O)O)C(C)(C)CCC1,inactive,–,–
Cc1cc(C(C#N)c2ccc(Cl)cc2)c(Cl)cc1NC(=O)c1cc(I)cc(I)c1O (centres undefined),inactive,–,–
CCN(CC)CCCC(C)Nc1c2ccc(Cl)cc2nc2ccc(OC)cc12 (centres undefined),inactive,–,–
C[C@](N)(Cc1ccc(O)cc1)C(=O)O,inactive,–,–
O=c1cc(CO)occ1O,–,inactive,–
CN(C)CCCN1c2ccccc2Sc2ccc(Cl)cc21,inactive,–,–
NC(=O)c1ncn([C@@H]2O[C@H](CO)[C@@H](O)[C@H]2O)n1,inactive,–,–
Nc1nc2c(ncn2CCC(CO)CO)c(=O)[nH]1,inactive,–,–
CC[C@H]1CN2CCc3cc(OC)c(OC)cc3[C@@H]2C[C@@H]1C[C@H]1NCCc2cc(OC)c(OC)cc21,inactive,–,–
CC(C)(O)c1ccccc1CC[C@@H](SCC1(CC(=O)O)CC1)c1cccc(/C=C/c2ccc3ccc(Cl)cc3n2)c1,–,–,2.29
